From PMC12820563, “FoxP3 forms a head-to-head dimer in vivo and stabilizes its multimerization on adjacent microsatellites” come the findings set out here.

Over roughly 16,000 sequences, “rpm ratio (pull-down/input)” has its median near 0.5; the highest 2% begin near 5.5. Shown is part of a subset that was picked to be rich in the highest values.

The target of the assay is T1, MBP-FoxP3dN (Mus musculus, UniProt Q99JB6 188-423).
T1 sequence: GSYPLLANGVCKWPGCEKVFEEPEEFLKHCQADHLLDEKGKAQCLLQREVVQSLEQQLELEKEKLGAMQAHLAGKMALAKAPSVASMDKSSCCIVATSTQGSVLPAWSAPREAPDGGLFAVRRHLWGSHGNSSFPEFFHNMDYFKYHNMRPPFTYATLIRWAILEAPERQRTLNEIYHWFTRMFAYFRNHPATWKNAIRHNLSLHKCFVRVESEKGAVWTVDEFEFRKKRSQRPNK
In words: PD-seq (MBP pull-down with sequencing); 20 mM Tris-HCl pH 7.5, 100 mM NaCl, 1.5 mM MgCl2, 0.4 uM protein, 0.1 uM dsDNA library, 30 min, room temperature, amylose pull-down; high values mean tight binding. To be noted: protein: recombinant; tags: His6-MBP; chain copies: 2; dsDNA, one strand shown. In a few lines:
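Binding is reads-per-million enrichment of pull-down over input, with replicates pooled. It comes from 30 min room-temperature incubation in Tris pH 7.5 buffer with NaCl and MgCl2 of 0.4 µM His6-MBP-tagged, N-terminally truncated mouse FoxP3 or FoxP1 fragment from E. coli with 0.1 µM Klenow-filled degenerate double-stranded DNA library, followed by amylose resin capture, three washes and Illumina sequencing of the released DNA.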
Turning to “GATGATTGTTCTCCCAGCTGATGAATTGTCCTCCTCGAGTAAACAAATTTTCCTAATCTTTCTGTTCAAGCGCCATCTAC”, the binding signal is 0.37 RPM ratio (pull-down/input).
As to “GATGATTGTTCTCCCAGCTGATGAATTTGACTTTTCGAGTAAACAAATTTTCCTAATCTTTCTGTTCAAGCGCCATCTAC”, the binding signal was 0.49 RPM ratio (pull-down/input).
For “GATGATTGTTCTCCCAGCTGATGAATTGTAGCGGTCGAGTAAACAAATTTTCCTAATCTTTCTGTTCAAGCGCCATCTAC” the value was 0.618 RPM ratio (pull-down/input); for “GATGATTGTTCTCCCAGCTGATGAATTTTGACGTTCGAGTAAACAAATTTTCCTAATCTTTCTGTTCAAGCGCCATCTAC”, 0.933 RPM ratio (pull-down/input).
On to “GATGATTGTTCTCCCAGCTGATGAATTCCCATTGTCGAGTAAACAAATTTTCCTAATCTTTCTGTTCAAGCGCCATCTAC”, for which the binding signal is 0.454 RPM ratio (pull-down/input).
For “GATGATTGTTCTCCCAGCTGATGAATTTGATTTCTCGAGTAAACAAATTTTCCTAATCTTTCTGTTCAAGCGCCATCTAC” the value was 4.02 RPM ratio (pull-down/input); for “GATGATTGTTCTCCCAGCTGATGAATTTATCGAGTCGAGTAAACAAATTTTCCTAATCTTTCTGTTCAAGCGCCATCTAC”, 0.379 RPM ratio (pull-down/input); for “GATGATTGTTCTCCCAGCTGATGAATTTACAACATCGAGTAAACAAATTTTCCTAATCTTTCTGTTCAAGCGCCATCTAC”, 1.26 RPM ratio (pull-down/input).
For “GATGATTGTTCTCCCAGCTGATGAATTTTTCCGTTCGAGTAAACAAATTTTCCTAATCTTTCTGTTCAAGCGCCATCTAC”, the binding signal is 0.238 RPM ratio (pull-down/input).
In the case of “GATGATTGTTCTCCCAGCTGATGAATTTTGCCATTCGAGTAAACAAATTTTCCTAATCTTTCTGTTCAAGCGCCATCTAC” it was 5.66 RPM ratio (pull-down/input); in that of “GATGATTGTTCTCCCAGCTGATGAATTGCAACTCTCGAGTAAACAAATTTTCCTAATCTTTCTGTTCAAGCGCCATCTAC”, 2.79 RPM ratio (pull-down/input); in that of “GATGATTGTTCTCCCAGCTGATGAATTTTTAGCCTCGAGTAAACAAATTTTCCTAATCTTTCTGTTCAAGCGCCATCTAC”, 0.414 RPM ratio (pull-down/input).
In the case of “GATGATTGTTCTCCCAGCTGATGAATTGTATTCCTCGAGTAAACAAATTTTCCTAATCTTTCTGTTCAAGCGCCATCTAC”, the binding signal is 1.97 RPM ratio (pull-down/input).
As for “GATGATTGTTCTCCCAGCTGATGAATTTGTGTAGTCGAGTAAACAAATTTTCCTAATCTTTCTGTTCAAGCGCCATCTAC”, the binding signal is 6.14 RPM ratio (pull-down/input).
In the case of “GATGATTGTTCTCCCAGCTGATGAATTATGTAATTCGAGTAAACAAATTTTCCTAATCTTTCTGTTCAAGCGCCATCTAC” it was 3.03 RPM ratio (pull-down/input).
As for “GATGATTGTTCTCCCAGCTGATGAATTGCTCAAATCGAGTAAACAAATTTTCCTAATCTTTCTGTTCAAGCGCCATCTAC”, the binding signal is 0.408 RPM ratio (pull-down/input).
Consider “GATGATTGTTCTCCCAGCTGATGAATTTCGCGAGTCGAGTAAACAAATTTTCCTAATCTTTCTGTTCAAGCGCCATCTAC”, for which the binding signal is 0.675 RPM ratio (pull-down/input).
As for “GATGATTGTTCTCCCAGCTGATGAATTTGTTGACTCGAGTAAACAAATTTTCCTAATCTTTCTGTTCAAGCGCCATCTAC”, the binding signal is 7.34 RPM ratio (pull-down/input).
For “GATGATTGTTCTCCCAGCTGATGAATTTAGTTACTCGAGTAAACAAATTTTCCTAATCTTTCTGTTCAAGCGCCATCTAC” the value was 3.04 RPM ratio (pull-down/input).
For “GATGATTGTTCTCCCAGCTGATGAATTGTGCATGTCGAGTAAACAAATTTTCCTAATCTTTCTGTTCAAGCGCCATCTAC” the value was 7.05 RPM ratio (pull-down/input).
Turning to “GATGATTGTTCTCCCAGCTGATGAATTTGTATCCTCGAGTAAACAAATTTTCCTAATCTTTCTGTTCAAGCGCCATCTAC”, the binding signal is 5.4 RPM ratio (pull-down/input).
In the case of “GATGATTGTTCTCCCAGCTGATGAATTGTTGTGATCGAGTAAACAAATTTTCCTAATCTTTCTGTTCAAGCGCCATCTAC” it was 6.31 RPM ratio (pull-down/input); in that of “GATGATTGTTCTCCCAGCTGATGAATTCAATTGGTCGAGTAAACAAATTTTCCTAATCTTTCTGTTCAAGCGCCATCTAC”, 2.04 RPM ratio (pull-down/input); in that of “GATGATTGTTCTCCCAGCTGATGAATTCTGTTAATCGAGTAAACAAATTTTCCTAATCTTTCTGTTCAAGCGCCATCTAC”, 1.25 RPM ratio (pull-down/input).
For “GATGATTGTTCTCCCAGCTGATGAATTGCCACACTCGAGTAAACAAATTTTCCTAATCTTTCTGTTCAAGCGCCATCTAC”, the binding signal was 1.52 RPM ratio (pull-down/input).
For “GATGATTGTTCTCCCAGCTGATGAATTTTTGTTTTCGAGTAAACAAATTTTCCTAATCTTTCTGTTCAAGCGCCATCTAC” the value was 2.51 RPM ratio (pull-down/input); for “GATGATTGTTCTCCCAGCTGATGAATTGTTTATGTCGAGTAAACAAATTTTCCTAATCTTTCTGTTCAAGCGCCATCTAC”, 7 RPM ratio (pull-down/input); for “GATGATTGTTCTCCCAGCTGATGAATTGTTCAACTCGAGTAAACAAATTTTCCTAATCTTTCTGTTCAAGCGCCATCTAC”, 0.485 RPM ratio (pull-down/input).
For “GATGATTGTTCTCCCAGCTGATGAATTTGCGGCATCGAGTAAACAAATTTTCCTAATCTTTCTGTTCAAGCGCCATCTAC” the value was 1.14 RPM ratio (pull-down/input); for “GATGATTGTTCTCCCAGCTGATGAATTTCAACGCTCGAGTAAACAAATTTTCCTAATCTTTCTGTTCAAGCGCCATCTAC”, 0.363 RPM ratio (pull-down/input); for “GATGATTGTTCTCCCAGCTGATGAATTCTGCGCCTCGAGTAAACAAATTTTCCTAATCTTTCTGTTCAAGCGCCATCTAC”, 2.3 RPM ratio (pull-down/input).
Consider “GATGATTGTTCTCCCAGCTGATGAATTTCGCCTCTCGAGTAAACAAATTTTCCTAATCTTTCTGTTCAAGCGCCATCTAC”, for which the binding signal was 6.04 RPM ratio (pull-down/input).
For “GATGATTGTTCTCCCAGCTGATGAATTAGTCCGCTCGAGTAAACAAATTTTCCTAATCTTTCTGTTCAAGCGCCATCTAC” the value was 0.349 RPM ratio (pull-down/input).
